Results published in PubChem BioAssay AID1159580 (chemical genetic matrix, 2015).
Among all 5,500 compounds or so, about 2,000 (36%) were called active. About 18% were inconclusive and are not listed. Rule as the data show it: active = normalized growth mostly below about 0.91 (no sharp cut-off); inconclusive = no clear call, values can overlap the other calls; inactive = mostly above about 0.92. The list shows a part of the results.

Test: chemical genetic growth profiling, strain panel (AID 1159580);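 also: tested at 20 µM; growth read once vehicle control cultures reached saturation at 30 °C; 1 = growth at the plate median or of vehicle wells; lower values mean less growth of the strain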
Details: S. cerevisiae deletion strains, growth OD
[1] = locus YAL040C, strain CLN3, active compounds read low
[2] = locus YER002W, strain NOP16, active compounds read low
[3] = locus YJR075W, strain HOC1, active compounds read low
[4] = locus YNL175C, strain NOP13, active compounds read low
[5] = locus YNL197C, strain WHI3, active compounds read low
[6] = locus YNL224C, strain SQS1, active compounds read low
[7] = locus YOR083W, strain WHI5 (second series), active compounds read low

Measured: normalized growth

O=C1CC2(CCCC2)CC(=O)N1CCCCN1CCN(c2ncccn2)CC1
inactive: locus YAL021C, strain ccr4, active compounds read low 0.985 | locus YAL026C, strain drs2, active compounds read low 1.03 | locus YAL030W, strain snc1, active compounds read low 0.998 | [1] 0.987 | locus YBL061C, strain skt5, active compounds read low 0.995 | locus YBR009C, strain hhf1, active compounds read low 0.989 | locus YBR023C, strain chs3, active compounds read low 0.996 | locus YBR171W, strain sec66, active compounds read low 1.01 | locus YBR231C, strain swc5, active compounds read low 0.993 | locus YBR279W, strain paf1, active compounds read low 0.999 | locus YCL011C, strain gbp2, active compounds read low 1 | locus YCL016C, strain dcc1, active compounds read low 1 | locus YCL061C, strain MRC1, active compounds read low 0.998 | locus YCL069W, strain vba3, active compounds read low 1 | locus YCR088W, strain abp1, active compounds read low 1.01 | locus YDL005C, strain med2, active compounds read low 0.993 | locus YDL040C, strain nat1, active compounds read low 0.996 | locus YDR001C, strain nth1, active compounds read low 1.02 | locus YDR069C, strain doa4, active compounds read low 0.978 | locus YDR137W, strain rgp1, active compounds read low 0.984 | locus YDR159W, strain sac3, active compounds read low 0.985 | locus YDR195W, strain ref2 0.974 | locus YDR297W, strain sur2, active compounds read low 1 | locus YDR334W, strain swr1, active compounds read low 1.01 | locus YDR335W, strain msn5, active compounds read low 1 | locus YDR392W, strain spt3, active compounds read low 0.801 | locus YEL003W, strain gim4, active compounds read low 1.01 | locus YEL037C, strain rad23, active compounds read low 1.01 | locus YEL061C, strain CIN8 (second series), active compounds read low 1.01 | [2] 1.01 | locus YER015W, strain faa2, active compounds read low 0.998 | locus YER016W, strain bim1, active compounds read low 0.996 | locus YER111C, strain swi4, active compounds read low 1 | locus YER155C, strain BEM2 (second series), active compounds read low 1 | locus YFR010W, strain ubp6, active compounds read low 1.02 | locus YGL167C, strain pmr1, active compounds read low 0.991 | locus YGL173C, strain kem1, active compounds read low 1 | locus YGL227W, strain vid30, active compounds read low 1 | locus YGL240W, strain doc1, active compounds read low 0.978 | locus YGL253W, strain hxk2, active compounds read low 1.01 | locus YHR013C, strain ard1, active compounds read low 0.929 | locus YHR027C, strain rpn1, active compounds read low 1 | locus YHR030C, strain SLT2, active compounds read low 1.06 | locus YHR079C, strain IRE1, active compounds read low 1 | locus YHR142W, strain chs7, active compounds read low 1.02 | locus YJL092W, strain hpr5, active compounds read low 1.04 | locus YJL095W, strain BCK1 (second series), active compounds read low 0.995 | locus YJL095W, strain BCK1, active compounds read low 1 | locus YJL115W, strain asf1, active compounds read low 0.998 | locus YJL129C, strain trk1, active compounds read low 1.02 | locus YJL154C, strain vps35, active compounds read low 1 | locus YJL164C, strain tpk1, active compounds read low 0.986 | locus YJL166W, strain qcr8, active compounds read low 0.987 | locus YJL187C, strain SWE1, active compounds read low 0.996 | locus YJR066W, strain TOR1, active compounds read low 0.959 | [3] 0.978 | locus YKL160W, strain elf1, active compounds read low 0.986 | locus YKR026C, strain gcn3, active compounds read low 1.01 | locus YKR091W, strain srl3, active compounds read low 0.995 | locus YLL001W, strain dnm1, active compounds read low 0.983 | locus YLL026W, active compounds read low 0.987 | locus YLL041C, strain sdh2, active compounds read low 0.999 | locus YLR027C, strain aat2, active compounds read low 0.999 | locus YLR113W, strain HOG1, active compounds read low 1.04 | locus YLR221C, strain rsa3, active compounds read low 0.995 | locus YLR258W, strain gsy2, active compounds read low 0.977 | locus YLR262C, strain YPT6 (second series), active compounds read low 0.958 | locus YLR320W, strain mms22, active compounds read low 0.974 | locus YLR342W, strain FKS1, active compounds read low 1 | locus YLR357W, strain rsc2, active compounds read low 1.02 | locus YLR370C, strain arc18, active compounds read low 1.01 | locus YLR384C, strain iki3, active compounds read low 0.978 | locus YML120C, strain ndi1, active compounds read low 1 | locus YMR058W, strain fet3, active compounds read low 1 | locus YMR125W, strain sto1, active compounds read low 0.998 | locus YMR129W, active compounds read low 1.02 | locus YMR205C, strain PFK2, active compounds read low 0.994 | locus YMR231W, strain pep5, active compounds read low 0.992 | locus YNL071W, strain lat1, active compounds read low 0.999 | locus YNL128W, strain TEP1, active compounds read low 0.979 | locus YNL153C, strain GIM3, active compounds read low 0.996 | [4] 1.01 | locus YNL183C, strain NPR1, active compounds read low 0.96 | [5] 0.96 | locus YNL209W, strain ssb2, active compounds read low 0.986 | [6] 0.996 | locus YNL248C, strain rpa49, active compounds read low 1 | locus YNL322C, strain KRE1 (second series), active compounds read low 0.99 | locus YNR049C, strain mso1, active compounds read low 1.01 | locus YOR001W, strain rrp6, active compounds read low 0.988 | locus YOR070C, strain gyp1, active compounds read low 0.999 | locus YOR080W, strain dia2, active compounds read low 0.987 | [7] 1.01 | locus YOR083W, strain WHI5, active compounds read low 1.02 | locus YOR106W, strain vam3, active compounds read low 0.997 | locus YOR231W, strain MKK1, active compounds read low 1.01 | locus YOR265W, strain rbl2, active compounds read low 1 | locus YOR270C, strain vph1, active compounds read low 1.03 | locus YOR290C, strain snf2, active compounds read low 0.934 | locus YPL051W, strain arl3, active compounds read low 0.992 | locus YPL078C, strain atp4, active compounds read low 1 | locus YPL106C, strain sse1, active compounds read low 0.999 | locus YPL240C, strain hsp82, active compounds read low 1.01 | locus YPL241C, strain CIN2, active compounds read low 1 | locus YPL256C, strain CLN2, active compounds read low 0.999

CCNC(=O)N1CCN(CCCC(c2ccc(F)cc2)c2ccc(F)cc2)CC1
inactive: [1] 0.994 | locus YCL061C, strain MRC1 (second series), active compounds read low 0.99 | locus YDR150W, strain NUM1, active compounds read low 0.982 | locus YDR363W, strain ESC2, active compounds read low 1.04 | [2] 1 | [3] 0.988 | locus YMR263W, strain SAP30, active compounds read low 0.988 | [4] 1.03 | [5] 1.02 | [6] 1.04 | locus YNL322C, strain KRE1, active compounds read low 0.974 | [7] 1 | locus YPL055C, strain LGE1, active compounds read low 0.916
